# Bioassay records: PubChem, National Center for Advancing Translational Sciences (NCATS)
# AmpC inh no detg – AmpC beta-lactamase inhibition without detergent; P00811; Potency, µM (top dose mostly 57.1 µM), for inactives: at the highest dose activity change, negative = inhibition, usual class: inhibitors; 330,000 compounds, 0.52% hits; AmpC nitrocefin hydrolysis, absorbance 480 nm, 0.0001% Triton;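 note: potency is the fitted concentration of half-maximal effect; plate controls were no compound for no effect and no enzyme for full effect; nearly all actives have a fitted effect of over 20% in size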
# Target sequence (P00811 whole entry, looked up): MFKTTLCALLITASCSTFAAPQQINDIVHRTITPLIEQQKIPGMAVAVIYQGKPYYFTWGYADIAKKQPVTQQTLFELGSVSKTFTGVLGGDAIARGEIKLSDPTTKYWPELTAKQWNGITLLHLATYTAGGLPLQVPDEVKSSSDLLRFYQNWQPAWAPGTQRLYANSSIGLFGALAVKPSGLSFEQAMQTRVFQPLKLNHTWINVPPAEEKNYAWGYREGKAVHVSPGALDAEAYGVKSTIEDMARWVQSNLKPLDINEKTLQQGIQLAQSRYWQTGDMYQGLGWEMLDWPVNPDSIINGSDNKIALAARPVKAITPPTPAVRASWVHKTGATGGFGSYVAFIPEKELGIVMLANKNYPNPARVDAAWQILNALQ
#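 AmpC (5.3 nM in the dispensed reagent) in 20 mM phosphate pH 7.0 with 0.01% (detergent screen) or 0.0001% Triton X-100 was preincubated with compounds for 15 min at room temperature. Nitrocefin was then added from an 800 uM solution, and hydrolysis was followed at 480 nm.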
# AmpC inh detg – inhibitors of E. coli AmpC beta-lactamase with detergent | P00811 | AmpC hydrolysis of nitrocefin, absorbance 480 nm, 0.01% Triton | 370,000 compounds, 0.041% hits | AID 485294 | Potency, µM (series often up to 114 µM), for inactives: at the top dose activity change, negative = inhibition, usual class: inhibitors;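 note: potency is the fitted concentration of half-maximal effect; 0% = no-compound wells and -100% = no-enzyme wells; nearly all actives have a fitted effect of over 25% in size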
#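 AmpC (5.3 nM in the dispensed reagent) in 20 mM phosphate pH 7.0 with 0.01% (detergent screen) or 0.0001% Triton X-100 was preincubated with compounds for 15 min at room temperature. Nitrocefin was then added from an 800 uM solution, and hydrolysis was followed at 480 nm.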
# SARS PLpro yeast – SARS-CoV PLP inhibition in yeast; S. cerevisiae expressing SARS-CoV PLpro, growth rescue; Potency, µM (highest dose often 32.9 µM), inactives show top-dose activity, positive = growth rescue, usual class: activators; 330,000 compounds, 0.19% hits; calls by dose curve; note: potency is the fitted concentration of half-maximal effect; 0% is about no effect; nearly all actives have a fitted effect of over 55% in size
# Shiga inhibitor – blocks Shiga toxin action in Vero cells; Vero cells, Shiga toxin protein synthesis inhibition reporter; inhibition, % at 38.7 µM; 290,000 compounds, 9.2% hits; AID 2315; in the data active = inhibition mostly above about 28%, no sharp cut-off; inactive = mostly below about 43%; note: 0% is about no effect
# AMA1-RON2 inh – inhibitors of Plasmodium falciparum AMA1-RON2 interaction; 360,000 compounds, 0.2% hits; AID 720542; AlphaScreen AMA1-biotinylated RON2 peptide binding; Potency, µM (doses to about 58.2 µM), for inactives: top-dose activity change, negative = inhibition, hits mostly inhibitors;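 note: potency is the fitted concentration of half-maximal effect; 0% = vehicle wells and -100% = peptide control; nearly all actives have a fitted effect of over 45% in size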
#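 AMA1 (3D7) with his tag at 25 nM final met compounds first, then biotinylated RON2 peptide at 25 nM; detection used donor plus acceptor beads, 10 µg/mL apiece, read by AlphaScreen after 30 min at room temperature.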
# CHX counter – counter-screen for Shiga toxin inhibitors: cycloheximide protein synthesis inhibition | cell reporter, cycloheximide protein synthesis inhibition counterscreen | max response, % | 300,000 compounds, 12% hits; in the data active = max response mostly above about 13%, no sharp cut-off; inactive = mostly below about 14%; note: read at 38.3 µM for the half of the compounds with a filed dose; 0% is about no effect
# * marks the source's active call; other numbers are inactive results; u = inconclusive; x = not tested or not shown; + = active, no number; [ ] = dose if it differs, or a comment. The full list was thinned out, with hits kept by preference. Unless noted, calls come from the whole dose curve; as a rule, active = well fitted curve in the direction sought with a large enough effect; inconclusive = small, poorly fitted or top-dose-only effect, or another doubt; inactive = no such curve, though single readings can be large; an effect the other way counts as inactive or inconclusive.
SMILES,AmpC inh no detg,AmpC inh detg,SARS PLpro yeast,Shiga inhibitor,AMA1-RON2 inh,CHX counter
CC1CCN(Cc2cnc(Cl)s2)CC1,u,0%,0%,10,-3%,1
CCOc1ccc(NC(=O)/C=C/c2ccccc2)c([N+](=O)[O-])c1,-17%,0%,2%,29,-11%[2.32 µM],25*
CCCC(=O)N(CCN1CCOCC1)c1nc2cc(C)c(C)cc2s1,175%,-2%,8%,91*,-16%,51*
O=C(NC(=S)Nc1ccc(F)cc1)c1ccc2c(c1)OCCO2,-26%,u,-1%,101*,51%,70*
CC(C)N1CCN(Cc2coc3ccccc3c2=O)CC1CCO (configuration not stated),-7%,6%,1%,24,-2%,17*
O=C(NCCCCc1ccccc1)c1ccccc1F,-9%,-7%,-2%,19,1%,17*
C=CCNC(=O)c1cccc(OC2CCN(CC(C)(C)C)CC2)c1,-14%,u,2%,x,6%,-2
O=C(O)CCN1C(=O)/C(=C\c2cccc(Oc3ccccc3)c2)SC1=S,-31%,-3%,-2%,8,-3%,0
Cc1ccccc1CC1(CO)CCCN(C(=O)c2ccccc2N(C)C)C1 (configuration not stated),121%,3%,-1%,-11,-6%,-4
COc1cc(C(C)=O)ccc1OC(=O)N(C)c1ccccc1,32%,u,4%,2,19%,4
COCCSc1nnc(NC(=O)c2ccc3c(c2)OCO3)s1,-16%,-3%,1%,17,3%,13
Cc1ccc(CC(=O)NCCCn2ccnc2)cc1,-12%,-25%,1%,-3,-10%,-1
O=C(CCc1ccccc1)NNC(=S)NC(=O)c1ccccc1,-27%,-14%,5%,12,99%,14
Cc1ccccc1NC(=S)c1ccc2ccccc2n1,-44%,-9%,-25%,97*,-1%,48*
Cc1ccc(S(=O)(=O)NCCSc2nnnn2-c2ccc(C(N)=O)cc2)cc1,10µM*,u,-1%,11,1%,8
S=c1nc(NCCc2ccccc2Cl)c2ccccc2[nH]1,-11%,-7%,1%,31,81%,26*
Cc1cc2cc(C=C(C#N)C#N)c(Cl)nc2cc1C,-27%,-12%,-17%,+,4%,25*
CC(CN1CCCCC1)OC(=O)c1ccc2c(c1)OCCO2 (configuration not stated),-7%,4%,-2%,70*,-7%,43*
COc1ccc(SCCc2nnc(-c3ccccc3)o2)cc1,-18%,-17%,-3%,18,8%,10
C#CCOC(=O)Nc1ccc(OCC(F)(F)F)nc1,-11%,5%,0%,46*,12%,21*
C/C(CC(=O)NC1CCCCC1)=N\NC(=O)c1ccccn1,-4%,4%,1%,64*,38%,39*
O=[N+]([O-])c1ccc2c(c1)nc1n2CCN(C2CCCCC2)C1,-41%,-1%,0%,49*,0%,37*
O=C(COC(=O)CSc1ccc(F)cc1)NNC(=O)c1ccc([N+](=O)[O-])cc1,-21%,u,2%,x,84%,x
CC(C)OP(=O)(OC(C)C)C(Nc1ccccc1)c1ccccc1C(F)(F)F (configuration not stated),193%,u,-35%,-7,0%,-2
COc1cccc(N=Nc2c(O)[nH]c(=S)[nH]c2=O)c1,-28%,8%,0%,47*,35%,31*
O=C(CSCc1ccc(F)cc1)NCc1ccc(F)cc1,-16%,2%,0%,60,-2%,-2
Cc1ccc(/C=C2/Sc3ccc(C(=O)N4CCN(c5ccccn5)CC4)cc3NC2=O)cc1,-52%,-3%,11%,14,14%,-8
COc1ccc(OC)c(-c2csc(NC(=O)Cc3ccccc3)n2)c1,-10%,7%,-8%,45,-28%,24
O=C(COC(=O)c1ccc2c(c1)OCCO2)NCCC1=CCCCC1,-20%,-22%,2%,100*,-2%,23*
O=C(Nc1ccccc1Cl)c1cc(S(=O)(=O)N2CCC3(CC2)OCCO3)ccc1F,x,-4%,x,x,0%,x
